# OPRM1-OPRD1 ag = OPRM1-OPRD1 heterodimerization agonism; cells, luminescence; activation, % at 9.3 µM; 340,000 compounds, 0.3% hits
# MOR-DOR inv ag = inverse agonist of human OPRM1-OPRD1 heterodimerization | P35372+P41143 | cell-based MOR-DOR heterodimer luminescence, inverse agonism | inhibition, % at 9.3 µM | 340,000 compounds, 0.21% hits | AID 504357; in the data active means inhibition above about 22%, passing the limit was not always enough
# HTR5A ag = counter-screen for OPRM1-OPRD1 agonists: human HTR5A agonism; P47898; HTR5A agonist assay, luminescence, cell-based; activation, % at 9.3 µM; 340,000 compounds, 0.61% hits; AID 504692; in the data active means activation mostly above about 9.5%, no sharp cut-off; inactive means mostly below about 7.6%
# HTR5A inv ctr = counter-screen for OPRM1-OPRD1 inverse agonists: human HTR5A inverse agonism; 340,000 compounds, 0.083% hits; inhibition, % at 9.3 µM; P47898; HTR5A cell line, luminescence; AID 504634; in the data active means inhibition mostly above about 23%, no sharp cut-off; inactive means mostly below about 18%
# MOR-DOR ag conf = OPRM1-OPRD1 heterodimer agonism, confirmation; shares compounds with OPRM1-OPRD1 ag; cells, MOR-DOR heterodimerization, luminescence complementation; activation, % at 9.3 µM; 830 compounds, 45% hits
# HTR5A ag counter = HTR5A agonism, opioid heterodimer counter-screen; shares compounds with OPRM1-OPRD1 ag; HTR5A agonist counterscreen, cell luminescence; activation, % at 9.3 µM; 830 compounds, 8% hits; AID 504905; in the data active means activation above about 17%
# A number is an active result; - = inactive; . = no result given. Only some compounds are listed: those with a hit (about 1.1% of all), similar ones and a draw of the others. Unless noted, no stated cut-off is given here; in the data, active means activation above about 18%; inactive means the rest.
SMILES,OPRM1-OPRD1 ag,MOR-DOR inv ag,HTR5A ag,HTR5A inv ctr,MOR-DOR ag conf,HTR5A ag counter
Cc1cccc(NC(=O)c2cc(-c3cc(C)c(C)cc3O)n[nH]2)c1,-,-,-,-,.,.
Cc1cc2c(cc1C)CSC(c1c(O)ccc3ccccc13)SC2,31.0,-,-,-,18.7,-
Cc1ccc2oc(C(=O)N(Cc3ccccc3)C3CCS(=O)(=O)C3)c(C)c2c1 (stereo not given),20,-,-,-,-,-
C=CCN1N=C(c2ccc(NC(=O)c3ccccc3)cc2)CSC1=O,55,-,-,-,-,-
Cc1c(OCC(=O)NCc2cccnc2)ccc2c3c(c(=O)oc12)CCC3,-,-,-,-,.,.
Cc1cc(/C=C2\SC(=S)N(C)C2=O)c(C)n1-c1ccc(O)cc1,51.9,-,-,-,33.1,-
O=C1CCN(Cc2ccccc2)CCN1[C@H](COc1ccccc1)Cc1ccccc1,25,-,-,-,25,-
O=C(Nc1cccc(NC(=O)c2cccc([N+](=O)[O-])c2)n1)c1cccc([N+](=O)[O-])c1,24,-,-,-,18,-
CCc1ccc(CN2CCCC(C(=O)Nc3ccccc3-c3ccc(OC)cc3)C2)o1 (stereo not given),-,-,-,-,.,.
CCOc1ccc2[nH]c3c(N4CCN(c5ccccn5)CC4)ncnc3c2c1,35,-,-,-,19,-
Cc1ccc2cc(C(c3nnnn3Cc3ccccc3)N3CCc4ccccc43)c(=O)[nH]c2c1 (stereo not given),20,-,-,-,60,-
Cc1ccc(OCCSCc2nnc(NC(=O)Nc3cccc(Cl)c3)s2)cc1,19,-,-,-,-,-
Cc1ccc(S(=O)(=O)N2C[C@@H]3[C@H]4CC[C@H](C4)[C@@H]3[C@@H](C)[C@@H]2c2ccn([Si](C(C)C)(C(C)C)C(C)C)c2)cc1,-,-,-,-,.,.
C[C@H](CO)N1C[C@H](C)[C@@H](CN(C)S(=O)(=O)c2ccc(F)cc2)Oc2ccc(NC(=O)C3CCCCC3)cc2C1=O,-,-,-,-,.,.
O=C(CNc1cccc(S(=O)(=O)N2CCCC2)c1)Nc1cccc(F)c1,-,-,-,-,.,.
COc1ccc(S(=O)(=O)N(CC(=O)Nc2cccnc2)c2ccccc2OC)cc1,64.5,-,-,-,-,-
CC(=O)N(C)c1ccc(NC(=S)Nc2ccccc2)cc1,-,-,-,-,.,.
CNC(=S)N1N=C(c2ccc(C)cc2)CC1c1ccc(Cl)cc1 (stereo not given),-,-,-,-,.,.
COC(=O)CC1(C(=O)OC)Oc2ccc(Br)cc2C(=O)N1c1ccc(Br)cc1Cl (stereo not given),46.0,-,-,-,-,-
CCOC(=O)c1cc(C#N)c(N2CCN(c3ccc(OC)cc3)CC2)[nH]c1=O,-,-,-,-,.,.
Cc1cc(C(=O)NCC(C)(C)N2CCOCC2)c(C)o1,-,-,-,-,.,.
Cc1ccc(C)c(N2CCN(S(=O)(=O)c3ccc(-c4ccc(=O)[nH]n4)o3)CC2)c1,20.1,-,-,-,-,-
Cc1noc(C)c1NC(=O)N(C)C[C@H]1Oc2ccc(NC(=O)Cc3ccccc3)cc2C(=O)N([C@H](C)CO)C[C@@H]1C,-,-,-,-,.,.
COc1ccc(C(C)NCCC(c2ccc(OC(C)C)cc2)c2ccccc2OC)cc1 (stereo not given),23.4,-,-,-,36.9,-
COCCN(Cc1nc2ccccc2c(=O)[nH]1)C(=O)COc1ccccc1-c1ccccc1,-,-,-,-,.,.
SMILES,OPRM1-OPRD1 ag,MOR-DOR inv ag,HTR5A ag,HTR5A inv ctr,MOR-DOR ag conf,HTR5A ag counter
Cc1ccc(-n2cc(CNCCCn3ccnc3C)c(-c3ccc(F)cc3)n2)cc1,-,-,-,-,.,.
Cc1ccc2nc(NC(=O)Cc3cccs3)sc2c1,-,-,-,-,.,.
CCCCCCCCCCOC(=O)Cn1c(COc2ccccc2C)[n+](C)c2ccccc21,28,-,13,-,35,-
Cc1nn(-c2ccccc2)c(N)c1N=Nc1ccc(Cl)cc1,-,-,11,-,.,.
Cc1ccc(NC(=O)Cn2c(O)c(N=NS(=O)(=O)c3ccc(C)cc3)c3ccccc32)cc1,-,52.9,-,-,.,.
NS(=O)(=O)c1ccc(CNS(=O)(=O)c2ccc3ccccc3c2)cc1,-,-,-,-,.,.
CS(=O)(=O)NCCSc1cc(C(F)(F)F)nc2ccccc12,-,-,11.8,-,.,.
CCn1c(-c2ccccc2)c(C(=O)CCl)c2ccccc21,66,-,-,-,-,-
